Laboratory results from PubChem BioAssay AID504332 (National Center for Advancing Translational Sciences (NCATS), 2011).
Hit rate of the full screen: of about 350,000 compounds, about 31,000 (8.9%) were called active. About 15% were inconclusive and are not listed. For the sample, actives were picked, then their nearest neighbours and some compounds at random. A number with no mark means an inactive call. The call rests on the fitted dose curve; in most records, active means well fitted inhibition curve with a large enough effect; inconclusive means small, poorly fitted or top-dose-only effect; inactive means no such curve, though single readings can be large or run the other way.

Molecular target: Histone-lysine N-methyltransferase EHMT2 (Homo sapiens) (UniProt Q96KQ7)
Sequence (Q96KQ7 913-1193 limits assumed): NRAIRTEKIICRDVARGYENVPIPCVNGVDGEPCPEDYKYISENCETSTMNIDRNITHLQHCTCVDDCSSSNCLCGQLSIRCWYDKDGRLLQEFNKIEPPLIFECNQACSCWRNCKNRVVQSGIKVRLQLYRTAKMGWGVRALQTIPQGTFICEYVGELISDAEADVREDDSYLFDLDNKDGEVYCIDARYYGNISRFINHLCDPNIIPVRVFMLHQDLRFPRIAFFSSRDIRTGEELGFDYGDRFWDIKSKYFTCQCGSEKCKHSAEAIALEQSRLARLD
Test: qHTS Assay for Inhibitors of Histone Lysine Methyltransferase G9a; further: nearly all actives have a fitted effect of over 75% in size
Conditions: G9a H3K9 monomethylation, AlphaScreen, 2 h; series mostly up to 59 µM; activity, negative = inhibition: at the top concentration
Method in brief: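 G9a (20 nM) preincubated 15 min RT with compounds, then 500 nM biotinylated H3K9 peptide and 20 uM SAM added; 2 h RT reaction. Monomethyl-H3K9 product detected by AlphaScreen with anti-H3K9me1 antibody, streptavidin donor and anti-rabbit IgG acceptor beads.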
On the % scale 0 is the no-effect control and ±100 the full control effect; potency means the concentration at half of the fitted maximal effect.

Row | SMILES | activity, negative = inhibition | Potency
1 | CCOC(=O)C1CCC(CN(Cc2ccc(OC)cc2)S(=O)(=O)c2ccc(F)c(C(=O)Nc3cc(C)ccc3C)c2)CC1 (stereo not given) | 1.59% | –
2 | Cc1cc(NC(=O)CSc2nccn2-c2ccc([N+](=O)[O-])cc2)no1 | -0.25% [at 102 µM] | –
3 | COc1ccccc1-n1nnnc1SCC(=O)NC(=O)Cc1ccccc1 | 17.7% [at 2.33 µM] | –
4 | O=c1c2cc(-c3ccccc3)sc2nc2n1N=C(c1cccs1)CS2 | – | 11.2 µM (active)
5 | CN(Cc1ccccc1)S(=O)(=O)c1ccc(F)c(C(=O)Nc2cccc(Cl)c2Cl)c1 | -8.99% | –
6 | CCOC(=O)C1=C(CN2CCCCCC2)NC(=O)NC1c1cccc([N+](=O)[O-])c1 (stereo not given) | -40.2% [at 102 µM] | –
7 | Cc1sc2c(c1C)c(=O)n(-c1ccccc1)c(=O)n2CC(=O)NCC1CCCO1 (stereo not given) | 8.85% [at 102 µM] | –
8 | O=C(O)c1ccc(/C=N/Nc2nc(N3CCCCC3)nc(N3CCCCC3)n2)cc1 | 7.89% [at 102 µM] | –
9 | Cc1ccc(S(=O)(=O)N2CCN(C)CC2)cc1C(=O)NC1CCCCC1 | 107% [at 102 µM] | –
10 | O=C(CN1CCN(c2ccccc2F)CC1)c1ccc2c(c1)OCO2 | – | 20 µM (active)
11 | O=C(COC(=O)CCc1nc2ccccc2c(=O)[nH]1)Nc1ccc(N2CCOCC2)cc1 | – | 50.1 µM (active)
12 | O=C(/C=C/c1ccccc1)Nc1cc(-c2nc3cc(Cl)ccc3o2)ccc1Cl | 10.9% | –
13 | COc1ccccc1CNC(=O)CCCCn1c(=O)c2ccccc2n(CC(=O)Nc2cc(Cl)ccc2C)c1=O | -19.7% | –
14 | CC(Sc1sc(=S)sc1SC(C)C(=O)O)C(=O)O (stereo not given) | – | 50.1 µM (active)
15 | CCOc1ccccc1C(=O)NC1(C(F)(F)F)NC(=O)N(CCc2ccc(OC)c(OC)c2)C1=O (stereo not given) | -8.28% | –
16 | COc1cc(OC)c(NC(=O)c2c3c(nn2C)-c2ccccc2SC3)cc1Cl | -9.51% | –
17 | CC1(C)CC(CCC(=O)Nc2ccccc2Cl)C(=O)O1 (stereo not given) | 20.1% | –
18 | CCOC(=O)CSc1ccccn1 | – | 39.8 µM (active)
19 | Cc1cc(C)cc(NC(=O)c2cnc3sc(N4CCCC4)nn3c2=O)c1 | 4.91% | –
20 | CCOc1ccc(S(=O)(=O)c2cn(Cc3ccccc3)c3ccc(OCC)cc3c2=O)cc1 | 4.03% | –
21 | CCC(=O)Nc1sc(C(=O)N2CCCCC2)c(C)c1C#N | -5.42% [at 102 µM] | –
22 | Cc1nc2nc3c(cn2n1)C(=O)CC(c1ccccc1)C3 (stereo not given) | – | 56.2 µM (active)
23 | Cc1cc(=O)[nH]c(SCC(N)=O)c1C#N | 9.52% [at 2.33 µM] | –
24 | CCOc1ccc(Nc2ncnc3scc(-c4ccc(OC)cc4)c23)cc1 | 2.22% [at 12.7 µM] | –

Row | SMILES | activity, negative = inhibition | Potency
25 | CN1CCN(c2ccc(S(=O)(=O)Nc3ccccc3)cc2[N+](=O)[O-])CC1 | -2.72% | –
26 | Cc1ccc(-c2cnc(NC(=O)CCC(=O)N(C)Cc3ccccc3)n2C)cc1 | -4.41% [at 12.7 µM] | –
27 | CC(=O)Nc1ccc(S(=O)(=O)N2CCN(c3ccc([N+](=O)[O-])c(NCCN4CCOCC4)c3)CC2)cc1 | – | 70.8 µM (active)
28 | O=C(Nc1cc(-c2ccccc2)nn1-c1ccccc1F)c1ccc([N+](=O)[O-])cc1 | -22.8% [at 12.7 µM] | –
29 | Cc1ccccc1-n1c(SCC(=O)NCc2cccs2)nnc1-c1ccncc1 | 2.97% [at 102 µM] | –
30 | COCCNC(=O)/C(C#N)=C/c1cccc(OCc2ccccc2)c1 | 2.45% [at 102 µM] | –
31 | Cn1c(SCC(=O)N2CCCc3ccccc32)nc2ccccc2c1=O | 21% | –
32 | Cc1cccc(N(C)C(=O)CS(=O)(=O)c2cccc3nsnc23)c1 | 9.05% | –
33 | CN(C)c1ccnc2sc3c(=O)n(Cc4ccccc4)cnc3c12 | 26.4% [at 0.501 µM] | –
34 | Cc1csc(NC(=O)c2ccc(-c3ccc(Cl)cc3Cl)o2)n1 | 2.91% | –
35 | CCOC(=O)c1nnn(CC(=O)NC(=O)Nc2ccccc2F)c1C(=O)OCC | -35.9% | –
36 | CC(C(=O)N1CCN(c2ccccc2F)CC1)c1ccc([N+](=O)[O-])cc1 (stereo not given) | 13.1% [at 0.501 µM] | –
37 | CN1CCN(S(=O)(=O)c2ccc(N3CCN(c4ccccc4O)CC3)c([N+](=O)[O-])c2)CC1 | – | 39.8 µM (active)
38 | N#Cc1c(Cl)nc(-c2cccnc2)nc1-c1ccccc1 | -10.7% [at 2.33 µM] | –
39 | COc1ccc(C(C[N+](=O)[O-])n2nc(C)cc2C)cc1 (stereo not given) | – | 6.31 µM (active)
40 | CCC(C)NC(=O)c1ccc(NC(=O)CC2SC(N3CCCCC3)=NC2=O)cc1 (stereo not given) | -0.745% [at 12.7 µM] | –
41 | N#Cc1cccc(CSc2ncnc(N)n2)c1 | -30.5% [at 2.33 µM] | –
42 | Cc1ccc(OCC(=O)NC(C)c2ccccc2)cc1C (stereo not given) | 15.5% [at 102 µM] | –
43 | COc1ccccc1C(=O)NC(=S)Nc1ccccc1N1CCCCC1 | 5.98% [at 102 µM] | –
44 | C[C@@H](NC(=O)c1nc[nH]c1C(=O)N1CCN(C(=O)OC(C)(C)C)CC1)c1ccccc1 | 4.62% [at 2.33 µM] | –
45 | CC(C)(C)OC(=O)N[C@H](C(=O)OC(C)(C)C)c1ccc(Br)cc1 | 2.34% [at 0.501 µM] | –
46 | CCCCn1nc(C(=O)Nc2cccc(C(=O)NC3CC3)c2)c2ccccc2c1=O | 5.39% [at 2.33 µM] | –
47 | COc1cccc(C2=CC(=O)C[C@H](c3ccc(OC)c(OC)c3)C2)c1 | -2.09% [at 2.33 µM] | –
48 | COc1cccc(N=C2SC(C(=O)Nc3cccc(Cl)c3)CC(=O)N2C)c1 (stereo not given) | 12.3% | –

Row | SMILES | activity, negative = inhibition | Potency
49 | CCOC(=O)CN1C(C(=O)c2ccccc2)=C(OC(=O)C(C)(C)C)c2ccccc2S1(=O)=O | -8.05% | –
50 | CCc1c(C)sc(NC(=O)/C=C/c2ccc3c(c2)OCO3)c1C(=O)OC | 88.9% | –
51 | O=C(/C=C/c1ccc(Cl)cc1Cl)NCc1ccco1 | 2.18% [at 0.501 µM] | –
52 | CCCc1nc2ccccc2c(C(=O)OCC(=O)c2ccc3c(c2)NC(=O)CO3)c1CC | 16.7% [at 12.7 µM] | –
53 | CCc1nc2onc(C)c2c(=O)n1CC(=O)O | 17.4% | –
54 | Cc1ccc(NC(=O)c2cn3c4c(ccc(Cl)c4c2=O)OC(C)C3)cc1C (stereo not given) | -24.9% | –
55 | COc1ccc(-c2csc3ncnc(N4CCN(S(=O)(=O)c5cccc(F)c5)CC4)c23)cc1 | -11.1% [at 2.33 µM] | –
56 | Cc1cc(-c2csc(N)n2)c(C)n1Cc1ccccc1 | – | 28.2 µM (active)
57 | CCOC(=O)c1c(C)oc2ccc(OCC(=O)N(CC)CC)cc12 | 8.65% | –
58 | COc1ccc(C(=O)OCC(=O)c2ccc(Cl)s2)c(OC)c1OC | 25.4% | –
59 | O=C(NCc1ccc(F)cc1)c1ccc(Cn2c(SCc3ccc(F)cc3)nc3cccnc32)cc1 | -9.12% | –
60 | CC(CCO)Nc1nc2c([nH]1)c(=O)n(C)c(=O)n2C (stereo not given) | -11% | –
61 | CCCS(=O)(=O)N1CCC(n2c(C(F)(F)F)nc3cccnc32)CC1 | 11.9% | –
62 | C[C@@]12C(=O)N(c3cccc(Br)c3)C(=O)N1[C@H](c1ccc(Cl)cc1)[C@@H]1C(=O)N(C3CCCCC3)C(=O)[C@@H]12 | -8.19% [at 102 µM] | –
63 | CCN(CC)CCNC(=O)CN1N=C(c2ccc(OC)cc2)CCC1=O | -2.08% | –
64 | CC(=O)NN1C(=O)c2ccccc2NC1c1ccccc1 (stereo not given) | 9% [at 102 µM] | –
65 | Cc1ccc(C)c(OCC(=O)Nc2sc3c(c2C#N)CCCC3)c1C | 8.72% | –
66 | O=[N+]([O-])c1ccc(N2CCNCC2)cc1NCc1cccnc1 | 1.92% | –
67 | O=S(=O)(ON(c1ccccc1)S(=O)(=O)c1ccccc1)c1ccccc1 | -7.16% | –
68 | COc1ccc(-c2nc3c4ccccc4n(CC(=O)Nc4ccc(C(C)=O)cc4)c(=O)n3n2)cc1 | -0.383% | –
69 | COc1cc2ccccc2cc1C(=O)N1CCOCC1 | -27.4% [at 102 µM] | –
70 | COc1ccc(-n2c(-c3ccc(OC)c(OC)c3)n[nH]c2=S)cc1 | – | 5.62 µM (active)
71 | CC(=O)N1CCOc2ccc(S(=O)(=O)N3CCN(c4cccc(C(F)(F)F)c4)CC3)cc21 | 2.97% [at 102 µM] | –
72 | CCN(C(=O)COC(=O)C1CCN(S(=O)(=O)c2ccc(C)c(C)c2)CC1)C1CCS(=O)(=O)C1 (stereo not given) | 7.98% [at 2.33 µM] | –

Row | SMILES | activity, negative = inhibition | Potency
73 | COc1cc(OC)nc(N/N=C(\c2ccccc2)c2ccncc2)n1 | – | 12.6 µM (active)
74 | Cc1ccc(S(=O)(=O)CC(=O)Nc2sc(C)c(C)c2C(N)=O)cc1 | -22.4% [at 0.501 µM] | –
75 | Cc1ccn2cc(-c3nonc3C)cc2c1 | – | 10 µM (active)
76 | CN(C)CCOC(=O)C(c1ccccc1)C1(O)CCCC1 (stereo not given) | 4.21% [at 2.33 µM] | –
77 | Cc1ccc(S(=O)(=O)n2nc(C)c(S(=O)(=O)N3CCCCCC3)c2C)cc1 | 6.64% | –
78 | CCOC(=O)c1c(NC(=O)CSc2cn(CC)c3ccccc23)sc2c1CCC2 | – | 56.2 µM (active)
79 | O=C1CCC(C(=O)N2CCN(c3ccccc3Cl)CC2)CN1CC1CCCCC1 (stereo not given) | 0.955% | –
80 | COc1ccc(OC)c(-c2csc(NC(=O)COC(=O)C3CC3)n2)c1 | -10.3% | –
81 | CCc1ccc(N2C(=O)CN(S(=O)(=O)CC)CC2(C)C(=O)NC2CCCCC2)cc1 (stereo not given) | 4.02% | –
82 | CC(=O)N1c2ccccc2CC1C(=O)N1CCN(c2ccc(F)cc2)CC1 (stereo not given) | 19.9% | –
83 | CCCNC(=O)c1onc(CSc2ccc(F)cc2)c1C(=O)NC(C)C | 20% [at 2.33 µM] | –
84 | Cc1ccc(CSc2nc(-c3ccccc3)c(C#N)c(=O)[nH]2)cc1 | 16.7% [at 2.33 µM] | –
85 | Cc1ccc(NC(=O)Cc2ccc(NC(=O)N3CCCCc4ccccc43)cc2)cc1 | -7.06% | –
86 | CCc1ccc2c(c1)C(c1ccc([N+](=O)[O-])cc1)=NNC(c1ccccc1)=N2 | 16.6% [at 102 µM] | –
87 | COC(=O)c1nc(NC(=O)c2ccc(C(C)(C)C)cc2)n[nH]1 | – | 31.6 µM (active)
88 | CC1CCN(c2nc3ccc(C(=O)N4CCN(c5ccccc5)CC4)cc3s2)CC1 | -31.4% | –
89 | CCS(=O)(=O)Nc1ccc(C2=NN(S(=O)(=O)c3ccc(F)cc3)C(c3ccco3)C2)cc1 (stereo not given) | – | 79.4 µM (active)
90 | COc1cc(C=O)c(Br)cc1OCC(=O)NCc1ccccc1 | -3.38% [at 102 µM] | –
91 | COc1cccc(NC(=O)Cn2c(=O)cc(C)c3c(C)nn(-c4cccc(F)c4)c32)c1 | 6.73% | –
92 | CCCNC(=O)c1c(N)n(-c2ccc(S(N)(=O)=O)cc2)c2nc3ccccc3nc12 | – | 50.1 µM (active)
93 | O=C(CSc1nc2[nH]ncc2c(=O)n1-c1ccccc1)N1CCCc2ccccc21 | – | 8.91 µM (active)
94 | COc1ccc(N2CCN(C3CCCCC3NS(=O)(=O)c3ccccc3)CC2)cc1 (stereo not given) | – | 22.4 µM (active)
95 | CCOC(=O)c1cnc2c(C)cc(Cl)cc2c1NCCc1ccc(OC)c(OC)c1 | 0.754% | –
